Records with an inconclusive call do not appear. Values without a mark were called inactive. Calls follow the shape of the dose curve; as a rule, active = well fitted curve in the direction sought with a large enough effect; inconclusive = small, poorly fitted or top-dose-only effect, or another doubt; inactive = no such curve, though single readings can be large or run the other way.

For this assay, the target named is Polyunsaturated fatty acid lipoxygenase ALOX15 (Homo sapiens) (UniProt P16050). As to the kind of experiment: Counterscreen qHTS for inhibitors of human arachidonate 12S-lipoxygenase (ALOX12): ALOX15 Assay. Also: 0% is about no effect. The settings on record: purified ALOX15 enzyme activity; series mostly up to 110 µM; activity change, negative = inhibition: at the top concentration. The gist of the method: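 Purified human ALOX15 (15hLO-1) at 40 nM in 25 mM HEPES, 0.01% Triton X-100, pH 7.5, preincubated with compound 15 min at RT. Then 50 uM arachidonic acid for 30 min; hydroperoxide detected by Fe-xylenol orange as the 573/405 nm absorbance ratio.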
Chain of Polyunsaturated fatty acid lipoxygenase ALOX15 (Homo sapiens) (P16050 whole entry, looked up): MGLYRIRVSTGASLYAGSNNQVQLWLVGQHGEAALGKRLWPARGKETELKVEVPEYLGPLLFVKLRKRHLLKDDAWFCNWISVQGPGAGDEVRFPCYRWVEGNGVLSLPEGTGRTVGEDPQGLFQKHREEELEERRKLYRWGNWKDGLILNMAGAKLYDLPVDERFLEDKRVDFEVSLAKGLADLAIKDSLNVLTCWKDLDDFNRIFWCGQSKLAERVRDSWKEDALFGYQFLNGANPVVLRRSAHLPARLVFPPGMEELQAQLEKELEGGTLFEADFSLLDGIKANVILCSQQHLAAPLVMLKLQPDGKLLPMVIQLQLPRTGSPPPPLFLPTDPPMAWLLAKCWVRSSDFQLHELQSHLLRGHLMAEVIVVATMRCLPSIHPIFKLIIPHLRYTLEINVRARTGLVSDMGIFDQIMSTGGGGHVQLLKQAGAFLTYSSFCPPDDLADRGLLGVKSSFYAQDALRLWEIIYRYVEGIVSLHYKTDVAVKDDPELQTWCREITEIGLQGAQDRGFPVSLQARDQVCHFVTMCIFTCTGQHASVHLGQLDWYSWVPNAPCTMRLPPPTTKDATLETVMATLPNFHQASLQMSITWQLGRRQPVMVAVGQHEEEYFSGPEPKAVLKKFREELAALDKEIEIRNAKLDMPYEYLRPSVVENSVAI
For orientation: A counterscreen serves to expose hits that act by an unwanted route or on another target.
For `CN1CC(=O)N(C2CCCNCC2)Cc2c1ncnc2N1CCC(N2CCCCC2)CC1` (stereo not drawn), the “activity change, negative = inhibition” value is 5.5%.

For `NCC(=O)N1Cc2ccccc2CC2(CCN(CC3CCNC3)C2)C1` (stereo not drawn), the “activity change, negative = inhibition” value is -0.295% [at 146 µM].

On to `CCCC(=O)N1Cc2ccccc2CC2(CCN(Cc3ccc(O)cc3)C2)C1` (stereo not drawn), for which the “activity change, negative = inhibition” value is 3.88%.

Turning to `CN(C)C(=O)N1Cc2ccccc2OC2(CCN(C(=O)Cc3cnc[nH]3)CC2)C1`, the “activity change, negative = inhibition” value was 9.22%.

`CCN1CCCCC12Cc1ccccc1CN(S(=O)(=O)c1ccccc1)C2` (stereo not drawn): the “activity change, negative = inhibition” value was 0.95%.

Consider `COc1ccc(C(=O)N2CC(Oc3ccc4c(c3)OCO4)C2)cc1`, for which the “activity change, negative = inhibition” value was 10.5% [at 146 µM].

On to `COCCNc1nc2c([S+](=O)([O-])c3cc(OC)ccc3OC)nnn2c2ccccc12`, for which the “activity change, negative = inhibition” value is 4.89%.

`O=C1NCc2ccccc2CC12CCN(Cc1c(F)cccc1Cl)CC2`: the “activity change, negative = inhibition” value was -31.6%.

For `CN1CC(=O)N(C2CCNCC2)Cc2c1ncnc2N1CCCC(O)C1` (stereo not drawn), the “activity change, negative = inhibition” value was -20%.

In the case of `CSc1ccc(-c2ccc(C(=O)O)cc2)cc1`, the “activity change, negative = inhibition” value is -17.8% [at 146 µM].

Consider `CC(=O)NCCC(=O)N1Cc2ccccc2CC2(CCCN2CC2CCNC2)C1` (stereo not drawn), for which the “activity change, negative = inhibition” value is -24.8%.

For `O=C(c1cc(C2CC2)nc2onc(C3CCCN3)c12)N1CCC(F)CC1` (stereo not drawn), the “activity change, negative = inhibition” value is -8.64%.

As to `Cc1noc(C)c1C(=O)N1Cc2ccccc2CC2(CCN(C)C2)C1` (stereo not drawn), the “activity change, negative = inhibition” value is -17.4% [at 146 µM].

Take `O=C(Nc1ccccc1)N1CCC(c2nnc3n2CCNC3)CC1`: the “activity change, negative = inhibition” value is -2.9%.

Regarding `c1ccc2c(c1)CCN2C1CN(Cc2cccc3ccccc23)C1`, the “activity change, negative = inhibition” value is -7.41% [at 146 µM].

For `CN1CC(=O)N(C2CCCNCC2)Cc2c1ncnc2N1CCCCC1` (stereo not drawn), the “activity change, negative = inhibition” value was 6.11% [at 146 µM].

As for `O=C(c1ccc2c(c1)OCO2)N1CCCC2(CC(c3ccccc3)=NO2)C1` (stereo not drawn), the “activity change, negative = inhibition” value was 4.68%.

In the case of `Fc1ccc(CN2CCC3(CC(c4cccc(C(F)(F)F)c4)=NO3)C2)cc1` (stereo not drawn), the “activity change, negative = inhibition” value was -0.975%.

On to `O=C1NCc2ccccc2CC12CCN(Cc1ccccc1F)C2` (stereo not drawn), for which the “activity change, negative = inhibition” value is 1.86% [at 146 µM].

Regarding `O=C1NC2(Cc3ccccc31)CN(C(=O)c1ccccc1)C2`, the “activity change, negative = inhibition” value was -8.74% [at 146 µM].

For `CCc1nc2c(c(-c3ccc(OC)cc3)n1)CCN(Cc1ccc(C(F)(F)F)cc1)CC2`, the “activity change, negative = inhibition” value is -24.3%.

`O=c1[nH]c(C2CCCN(Cc3cccc(Cl)c3)C2)nc2ccc(F)cc12` (stereo not drawn): the “activity change, negative = inhibition” value was -9.91%.

In the case of `NCC(=O)N1Cc2ccccc2CC2(CCCCN2CC2CCOCC2)C1` (stereo not drawn), the “activity change, negative = inhibition” value is -24.1%.

Regarding `NCc1cccc(-c2cc(C(F)(F)F)ccc2Cl)c1`, the “activity change, negative = inhibition” value was -3.31% [at 146 µM].

Regarding `FC(F)(F)c1ccc(N2C3CCC2CN(Cc2cccc(-c4cccs4)c2)C3)cc1`, the “activity change, negative = inhibition” value was 0.0453%.

With `CN1CCC2(Cc3ccccc3CN(C(=O)CCN)C2)C1` (stereo not drawn), the “activity change, negative = inhibition” value is 1.33% [at 146 µM].

`CN1CCC(C(=O)N2Cc3ccccc3CC3(CCCN(CC4CCNCC4)C3)C2)CC1` (stereo not drawn): the “activity change, negative = inhibition” value is -6.02%.

As to `CC(C)c1nc2c(c(-c3ccc(Cl)cc3)n1)CCN(C(=O)c1ccc3c(c1)OCO3)CC2`, the “activity change, negative = inhibition” value is -10.9%.

Consider `Cc1cc(C)c(CN2CCC3(Cc4ccccc4CNC3=O)C2)c(C)c1` (stereo not drawn), for which the “activity change, negative = inhibition” value was -19%.

On to `NCc1ccc(-c2cccc(C(F)(F)F)c2)cc1`, for which the “activity change, negative = inhibition” value was 29.9% [at 146 µM].

For `O=C1NC2(Cc3ccccc31)CN(C(=O)c1ccccc1F)C2`, the “activity change, negative = inhibition” value is -11.3% [at 146 µM].

With `O=C(c1cc(C2CC2)nc2onc(C3CCCNC3)c12)N1CCC(F)CC1` (stereo not drawn), the “activity change, negative = inhibition” value was 5.09%.

Turning to `COCCCNc1nc2c(S(=O)(=O)c3c(C)cc(C)cc3C)nnn2c2ccccc12`, the “activity change, negative = inhibition” value is -27.7%.

On to `O=C(Nc1ccc(F)cc1)c1c[nH]c2cccnc12`, for which the “activity change, negative = inhibition” value is -6.34% [at 146 µM].

Take `Cc1cc(Cl)ccc1-c1cccc(C=O)c1`: the “activity change, negative = inhibition” value was 8.77% [at 146 µM].

In the case of `Cc1ccc(-c2cccc(CN)c2)c(C)c1`, the “activity change, negative = inhibition” value is 14% [at 146 µM].

For `Cc1ccc(-c2ccc(C=O)cc2)cc1Cl`, the “activity change, negative = inhibition” value is -10.5% [at 233 µM].

With `CN1CC(=O)N(C2CCCNCC2)Cc2c(NCCO)ncnc21` (stereo not drawn), the “activity change, negative = inhibition” value is -9.22% [at 146 µM].
